# Test results taken from PubChem BioAssay (EPA / NIEHS).
# Results filed as inconclusive are left out. Activity calls are given as the source filed them. Rule for the calls, unless noted: active = hit-call score of the fitted dose curve at least 0.9, where 1 is the maximum; inactive = score below 0.9.
# Tests used:
# [1] = tested on: Brachyury (BRA) Protein Expression, TBXT (gene 6862); test: CCTE_Deisenroth_DEVTOX-GLR_Endo_BRA: CCTE's DevTox GLR-Endo Assay Evaluation of Brachyury (BRA) Protein Expression, Deisenroth Lab (AID 2284417)
# Description: CCTE_Deisenroth_DEVTOX-GLR_Endo assay is a cell-based, multiplex-readout assay that uses RUES2-GLR, a human pluripotent cell line, with measurements taken at 48 hours after chemical dosing in a 384-well microplateCCTE_Deisenroth_DEVTOX-GLR_Endo_BRA is 1 of 4 assay components calculated from the CCTE_Deisenroth_DEVTOX-GLR_Endo assay and it measures the percentage of cells in an mesoderm state. Using a type of inducible fluorescent protein reporter, gain-of-signal activity can be used to understand changes in gene expression with fluorescent microscopy. The percentage of BRA+ cells are determined by calculating the number of BRA+ cells divided by the cell count. To generalize the intended target to other relatable targets, this assay component is annotated to the transcription factor intended target family, where the subfamily is T-box protein.Data from the assay component CCTE_Deisenroth_DEVTOX-GLR_Endo_BRA was analyzed as 1 assay endpoint. The endpoint is the percent BRA+ cell population minus the 0.2% DMSO control in the CCTE_Deisenroth_DEVTOX-GLR_Endo assay. Furthermore, this assay endpoint can be referred to as a secondary readout, because this assay has produced multiple assay endpoints where this one serves as a measure of mesoderm differentiation.
# All assay protocols are aligned to the DevTox GLR-Endo assay workflow. Cells are seeded into 384-well microplates for 24 hours prior to initiating differentiation in defined media for a total duration of 48 hours. A total of two chemical exposures are administered in 24-hour intervals during the 48-hour differentiation period. At the assay termination point, cells are fixed and stained with a fluorescent dye demarcating the nucleus. High-content imaging is used to acquire brightfield and fluorescent channel images across 5 fields per well. Cell identification and mean biomarker fluorescence intensities are calculated with image analysis software to determine the total cell counts for viability assessment and the biomarker expression frequency for each lineage-dependent assay. A typical experimental design tests a 10-point concentration series (1 nM - 200 uM) for 28 compounds in single technical replicate. Assay plate controls include non-differentiated pluripotent cells (baseline control), lineage-specific differentiated cells (differentiation control), and DMSO solvent exposed differentiated cells (solvent control). Experiments typically comprise a minimum of four experimental replicates (n=4).
# [2] = CCTE_Deisenroth_DEVTOX-GLR_Endo_CellCount: Viability Assessment in CCTE's DevTox GLR-Endo Assay, Deisenroth Lab (AID 2284420)
# Outline: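 RUES2-GLR human pluripotent cells seeded 24 h, then differentiated 48 h with two chemical exposures at 24 h intervals (10-point, 1 nM - 200 uM). Fixed, nuclear-stained, imaged; nuclei counts give % change in cell count versus 0.2% DMSO.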
# [3] = tested on: SRY-box transcription factor 17 (SOX17) Protein Expression, Deisenroth Lab, SOX17 (gene 64321); test: CCTE_Deisenroth_DEVTOX-GLR_Pluri_SOX17: CCTE's DevTox GLR-Pluri Assay Evaluation of SRY-box transcription factor 17 (SOX17) Protein Expression, Deisenroth Lab (AID 2284427; active = hit-call score of the fitted dose curve at least 0.9, where 1 is the maximum)
# Outline: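 RUES2-GLR human pluripotent cells were seeded 24 h, then differentiated 48 h in defined media with two chemical exposures 24 h apart (10-point series, 1 nM - 200 uM). Fixed, nuclear-stained cells were imaged; %SOX17+ cells minus 0.2% DMSO control reported.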
# [4] = tested on: SRY-box transcription factor 2 (SOX2) Protein Expression, Deisenroth Lab, SOX2 (gene 6657); test: CCTE_Deisenroth_DEVTOX-GLR_Pluri_SOX2: CCTE's DevTox GLR-Pluri Assay Evaluation of SRY-box transcription factor 2 (SOX2) Protein Expression, Deisenroth Lab (AID 2284428)
# Outline: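 Human pluripotent RUES2-GLR cells were seeded 24 h, then differentiated 48 h in defined media with two chemical doses at 24-h intervals (10-point, 1 nM–200 uM). Nuclear-stained cells were imaged; SOX2+ cells/cell count gave percent change versus 0.2% DMSO control.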
# [5] = tested on: Brachyury (BRA) Protein Expression, Deisenroth Lab, TBXT (gene 6862); test: CCTE_Deisenroth_DEVTOX-GLR_Pluri_BRA: CCTE's DevTox GLR-Pluri Assay Evaluation of Brachyury (BRA) Protein Expression, Deisenroth Lab (AID 2284429; active = hit-call score of the fitted dose curve at least 0.9, where 1 is the maximum)
# Outline: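 Mesoderm readout after 48 h differentiation of human RUES2-GLR cells, dosed twice (24-h intervals) at 1 nM - 200 uM. BRA+ frequency from fluorescence imaging of fixed, nuclear-stained cells, DMSO-corrected.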
# [6] = CCTE_Deisenroth_DEVTOX-GLR_Pluri_CellCount: Viability Assessment in CCTE's DevTox GLR-Pluri Assay Evaluation of Total Cell Counts, Deisenroth Lab (AID 2284430)
# Outline: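 Cytotoxicity readout: fluorescent nuclei counts by high-content imaging, expressed as percent change relative to 0.2% DMSO. Human RUES2-GLR pluripotent line differentiated 48 h, dosed twice at 24-h intervals across 1 nM - 200 uM (10 points).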
# [7] = CCTE_Padilla_ZF_Score.Any: CCTE's 144 Hour Post-fertilization zebrafish Assay Score for Any Mortality or Malformation, Padilla Lab (AID 2284416)
# Outline: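 Wild-type zebrafish embryos with chorions, one per well in 10% Hanks' from 6–8 hpf, dosed in sealed plates at 26 C, 14:10 h light:dark; rinsed at 5 dpf; blinded scoring at 6 dpf for death or malformation, versus DMSO.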
# TTR (gene 7276) = test: CCTE_GLTED_hTTR_0.125uM: CCTE's human Transthyretin (hTTR) Inhibition Assay, with 0.125uM TTR, Great Lakes Toxicology and Ecology Division (GLTED) Lab (AID 2284431);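 note: hits lower the fluorescence signal relative to DMSO baseline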
# Outline: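 Cell-free displacement of the fluorescent probe ANSA from human TTR (0.125uM) after 2 h incubation with test chemical. Fluorescence read at 380 nm excitation/475 nm emission; loss of signal fitted relative to DMSO baseline.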
smiles,measurement,setting,value
NNC(=O)c1ccncc1,outcome,[1],inactive
same,outcome,[2],inactive
same,outcome,[3],inactive
same,outcome,[4],inactive
same,outcome,[5],inactive
same,outcome,[6],inactive
O=C(Cl)C(F)(F)C(F)(F)C(F)(F)C(=O)Cl,outcome,[7],inactive
C[Si](C)(C)C(F)(F)C(F)(F)C(F)(F)F,outcome,[7],inactive
FC(F)(F)COC(OCC(F)(F)F)OCC(F)(F)F,outcome,[7],inactive
Nc1ccn([C@@H]2O[C@H](CO)[C@@H](O)[C@@H]2O)c(=O)n1,AC50,[1],4.91 µM (active)
same,AC50,[2],0.259 µM (active)
same,AC50,[3],1.68 µM (active)
same,AC50,[4],0.244 µM (active)
same,AC50,[5],1.74 µM (active)
same,AC50,[6],0.234 µM (active)
FC(F)C(F)(F)COCC1CO1 (configuration not stated),AC50,[7],30.7 µM (active)
O=S(=O)(O)c1ccc(N=Nc2c(O)ccc3cc(S(=O)(=O)O)ccc23)cc1,AC50,TTR (gene 7276),17.1 µM (active)
C=CCc1cc(S(=O)(=O)c2ccc(O)c(CC=C)c2)ccc1O,AC50,TTR (gene 7276),1.67 µM (active)
CCc1ccc(O)c(C(C)(C)C)c1,AC50,TTR (gene 7276),12.4 µM (active)
OCCC(F)(F)C(F)(F)C(F)(F)C(F)(F)F,outcome,[7],inactive
O=S(=O)(O)CCC(F)(F)C(F)(F)C(F)(F)C(F)(F)C(F)(F)C(F)(F)F,outcome,[7],inactive
NCC(F)(F)C(F)(F)C(F)(F)C(F)(F)F,outcome,[7],inactive
CCCC(CCC)C(=O)O,outcome,[1],inactive
same,outcome,[2],inactive
same,outcome,[3],inactive
same,outcome,[4],inactive
same,outcome,[5],inactive
same,outcome,[6],inactive
NC(=O)N1c2ccccc2C=Cc2ccccc21,outcome,[1],inactive
same,AC50,[2],63.4 µM (active)
same,AC50,[3],64.8 µM (active)
same,AC50,[4],23 µM (active)
same,AC50,[5],47 µM (active)
same,outcome,[6],inactive
OC(O)(C(F)C(O)(O)C(F)(F)F)C(F)(F)F,AC50,[7],16.9 µM (active)
FC(F)=C(F)C(F)(F)C(F)(F)C(F)(F)C(F)(F)C(F)(F)C(F)(F)F,outcome,[7],inactive
FC(F)(F)C(F)(F)C(F)(F)C(F)(F)C(F)(F)C(F)(F)I,outcome,[7],inactive
